High-throughput results: PubChem, National Center for Advancing Translational Sciences (NCATS)
The list is not random: actives were taken first. Their share in the collection is about 7.3%.
SNCA expr inh: Primary qHTS assay for inhibitors of alpha-synuclein gene (SNCA) expression | HEK-293 SNCA-luciferase knock-in, luminescence, 24 h | Potency, µM (titrated, usually from 57.2 µM), for the others: at the top dose activity change, negative = inhibition, most hits filed as inhibitors | hit rate 0.17% among 140,000 | AID 1671194, 2021;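 note: potency is the fitted concentration of half-maximal effect; plate controls were DMSO cells for no effect and cell-free wells for full effect; nearly all actives have a fitted effect of over 45% in size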
Luciferase inh: Firefly luciferase inhibition profiling of diverse chemical library using quantitative high-throughput screening | hit rate 2.5% among 76,000 | Luciferin 4-monooxygenase (Photinus pyralis), P08659 | Potency, µM (top dose mostly 115 µM), usual class: inhibitors | purified P. pyralis luciferase, luminescence, biochemical; note: potency is the fitted concentration of half-maximal effect; nearly all actives have a fitted effect of over 65% in size
Target sequence (P08659 whole entry, looked up): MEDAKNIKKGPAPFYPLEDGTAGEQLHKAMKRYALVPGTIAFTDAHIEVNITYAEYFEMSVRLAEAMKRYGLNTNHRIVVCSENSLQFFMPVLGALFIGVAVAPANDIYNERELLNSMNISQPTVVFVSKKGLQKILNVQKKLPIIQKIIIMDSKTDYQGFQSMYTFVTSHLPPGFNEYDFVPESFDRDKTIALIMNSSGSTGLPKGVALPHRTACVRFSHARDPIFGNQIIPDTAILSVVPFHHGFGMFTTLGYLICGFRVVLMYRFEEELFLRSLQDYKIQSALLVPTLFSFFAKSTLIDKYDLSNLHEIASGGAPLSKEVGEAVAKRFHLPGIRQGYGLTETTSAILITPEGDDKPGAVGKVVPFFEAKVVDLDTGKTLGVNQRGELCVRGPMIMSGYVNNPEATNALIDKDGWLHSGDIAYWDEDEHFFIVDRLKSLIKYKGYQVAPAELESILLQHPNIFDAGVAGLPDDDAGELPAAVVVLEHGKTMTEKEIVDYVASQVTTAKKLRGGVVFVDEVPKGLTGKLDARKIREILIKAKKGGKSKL
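Luminescence read by CCD imager after adding enzyme (10nM final) to wells holding compound, titrated in qHTS. Substrates 10uM each D-luciferin and ATP; buffer 50mM Tris acetate pH 7.5, 10mM Mg acetate, Tween-20, BSA.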
SNCA viab count: GF-AFC viability counterscreen for inhibitors of alpha-synuclein gene (SNCA) expression; hit rate 0.12% among 150,000; HEK-293-SNCA-luc viability, GF-AFC fluorescence, 24 h; Potency, µM (top dose mostly 57.1 µM), without a hit: at the highest dose activity change, negative = cytotoxicity, actives largely listed as cytotoxic; AID 1671193, 2021;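 note: potency is the fitted concentration of half-maximal effect; 0% = DMSO-treated cells and -100% = medium-only wells without cells; nearly all actives have a fitted effect of over 30% in size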
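Cytotoxicity counterscreen: after 24 h compound treatment of genome-edited SNCA-luciferase HEK-293 cells, live-cell protease substrate GF-AFC read by fluorescence after 30 min; activity scaled between DMSO (0%) and medium-only (-100%), curves Hill-fitted.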
NIH3T3 tox: Cytotoxic Profiling in NIH 3T3 Cell Line of Diverse Libraries Using Quantitative High-Throughput Screening. NIH 3T3 viability, CellTiter-Glo ATP luminescence, 48-72 h. Potency, µM (highest dose often 96.7 µM), without a hit: at the highest dose activity change, negative = cytotoxicity, hits mostly inhibitors. hit rate 4.3% among 94,000. AID 1345082, 2018; note: potency is the fitted concentration of half-maximal effect; nearly all actives have a fitted effect of over 55% in size
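First NIH 3T3 cells are plated at 400 cells/well; next compound is pinned in; then plates incubate 48 or 72 hr at 37 °C; finally CellTiter-Glo is added and luminescence read after 10 min.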
IP6K1 inhibitor: Primary qHTS assay for small molecule inhibitors of Inositol hexaphosphate kinase 1 (IP6K1); AID 1645851, 2021; activity change, % (series mostly up to about 58 µM); hit rate 0.81% among 140,000; IP6K1 kinase, ADP-Glo luminescence, 2 h; stronger effect = lower value; Inositol hexakisphosphate kinase 1 (Homo sapiens), Q92551; in the data active = activity change below about -25%
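ADP-Glo luminescence measures ADP made by human IP6K1 during a 2 h RT reaction with ATP/IP6 (mix at 1.3 mM/130 uM); top library doses 57.5 and 19.1 uM final.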
HEK cytotox: Cytotoxic Profiling in HEK 293 Cell Line of Diverse Libraries Using Quantitative High-Throughput Screening. AID 1345083, 2018. Potency, µM (titrated, usually from 115 µM), inactives show at the top dose activity change, negative = cytotoxicity, actives largely listed as inhibitors. hit rate 6.6% among 94,000. HEK 293 viability, ATP luminescence (CellTiter-Glo), 48-72 h; note: potency is the fitted concentration of half-maximal effect; nearly all actives have a fitted effect of over 60% in size
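Cytotoxicity was scored by loss of ATP-coupled luminescence (CellTiter-Glo) in HEK 293 cells. Compound treatment ran 48 or 72 hr at 37 degree Celsius, 5% CO2, 95% humidity.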
Active calls of the source: *; i = inactive; ? = inconclusive; / = no result given; [ ] = remark or other dose. Unless noted, calls come from the whole dose curve; as a rule, active = well fitted curve in the direction sought with a large enough effect; inconclusive = small, poorly fitted or top-dose-only effect, or another doubt; inactive = no such curve, though single readings can be large; an effect the other way counts as inactive or inconclusive. Unless noted, % is set by controls: 0 for no effect and ±100 for the full control effect.

SMILES | SNCA expr inh | Luciferase inh | SNCA viab count | NIH3T3 tox | IP6K1 inhibitor | HEK cytotox
O=C(NCc1ccccc1F)c1cn2cc(-c3ccc(F)cc3)sc2n1 | 10%[87.6 µM] | / | 3%[87.6 µM] | -17%[138 µM] | 19 | -9%[172 µM]
CNC(=O)CCn1ncc2cc(OC3CCc4cccc(-c5cccc(F)c5)c43)ccc21 (configuration not stated) | ? | i | ? | ? | -6 | ?
CCn1ccnc1CN1CCCC1C(=O)Nc1ccc(-c2cccc(F)c2)cc1 (configuration not stated) | 68% | i | 2% | ? | -5 | 35µM*
CN(CCc1noc(C2CN(Cc3ccc(Cl)c(F)c3)C2)n1)S(C)(=O)=O | -25% | i | -7% | ? | 2 | 40µM*
COCC(=O)Nc1ccc(-c2noc([C@@H]3CCCN3CC(C)C)n2)cn1 | 10%[87.6 µM] | i | -12%[87.6 µM] | -4%[174 µM] | 21 | ?
CCC(=O)N(C1CCOCC1)C1CCN(S(=O)(=O)c2ccccc2)CC1 | -23% | i | 7% | -11% | 6 | -3%
O=C(Nc1cnc(-c2cccnc2)nc1)C1CCCC1 | 35% | 32µM* | -8% | -6% | 4 | 4%
CCN(CC)C(=O)C(C)[C@@H]1CC[C@@]2(C)Cc3sc(NC(=O)C4CC4)nc3[C@@H](C)[C@@H]2[C@H]1O (some centres not stated) | 16% | i | -1% | -19% | 6 | -5%
COc1ccc(NC(=O)c2cc(-c3ccc(C(F)(F)F)cc3)nc3c2cnn3C)cc1OC | / | / | / | -18% | -13 | 2%
O=C(c1ccc(Cl)nc1)N1CCN(c2nccc(Nc3ccccc3Cl)n2)CC1 | -13% | / | ? | ? | 7 | ?
CC(C)CCNC(=O)c1c(OCC2CC2)cc(=O)n2c1CCCCC2 | -7% | i | -6% | 35µM* | 14 | ?
COc1cccc(-c2cc(C3CCN(C(=O)c4ccc(Cl)cc4)CC3)[nH]n2)c1 | 5% | i | -11% | ? | 1 | 45µM*
CC1(C(=O)NCCOc2ccccc2)CCCc2cnc(Nc3cccnc3)nc21 (configuration not stated) | -25%[87.6 µM] | i | ? | ? | 24 | 100µM*
OC(COc1cccc(CN2CCC(c3ncon3)CC2)c1)CN1CCOCC1 (configuration not stated) | -3% | i | -8% | -19% | 5 | -22%
CCOc1ccc(CCNC(=O)c2cn(C)c3ccc(S(=O)(=O)N4CCCCC4)cc3c2=O)cc1OCC | 23% | / | -2% | / | -27* | /
O=C(Nc1ccc(F)cc1)c1nc2sccn2c1-c1cccc(C(F)(F)F)c1 | -7% | / | -5% | ? | 5 | 50µM*
CCCN(CC1CC1)C(=O)CCC1CCCN(S(=O)(=O)c2ccc(C)cc2)C1 (configuration not stated) | -29% | i | -9% | ? | 14 | 40µM*
Fc1ccc(CN2Cc3[nH]cnc3C[C@H]2c2nc(-c3ccc(Cl)cc3)no2)cc1 | -11%[87.6 µM] | i | -14%[87.6 µM] | 50µM* | 14 | 63µM*
Cc1noc(C)c1-c1cc2c(cc(C)n2CCN(C)C)c(-c2ccnn2C)n1 | ? | i | -17%[87.6 µM] | 45µM* | -16 | ?
COc1ccc(-c2cc(N3CCC(NC(=O)c4ccc(OC)c(F)c4)CC3)n[nH]2)cc1 | 11% | i | -1% | -16% | 30 | -13%
